The values that follow come from PubChem BioAssay (NCI).

SMILES strings stand for the structures. This is part of a sample that, as a whole, favours compounds with a hit. Of some 83,000 tested, about 20% had one in any assay.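 Compound tested at a single concentration for 48 hours in 96-well plates; a percent growth value below 10 was scored as active.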 A number with no mark means an inactive call. The source made the active and inactive calls.

The first test concerns RPMI-8226 leukemia. As to the kind of experiment: NCI-60 one-dose screen, 48 h (100 = growth as untreated, 0 = no growth, -100 = all killed). The conditions noted are these: 10 µM unless noted.
Regarding `COc1ccc2[nH]c(O)c(N=Nc3nc(-c4ccccc4)cs3)c2c1`, the growth is 58.6%. Consider `COc1ccc(N=Nc2c(N)nn3c(N)c(C#N)c(-c4ccc(F)cc4)nc23)cc1`, for which the growth is 50.3%. On the same count and under the same terms, the same measure for `C=CCSc1nnc(-c2ccc(-c3nc4ccccc4[nH]3)cc2)o1`: 34.9%; for `Cc1oc(-c2ccccc2)nc1CN[C@@H]1C[C@@H]2C[C@H]([C@H]1C)C2(C)C`: -3.45% (active); for `COc1ccc(NC2=C(I)C(=O)C(C)=C(C)C2=O)cc1`: 2.98% (active).

A further test concerns OVCAR-8 ovarian. The description is as above. As to conditions: 10 µM unless noted.
As for `O=C(Nc1nc2ccccc2s1)Nc1ccccc1Cl`, the growth is 48.5%. Still for that read-out and setting: the same measure for `Cc1ccc(C(=O)Nc2cc(-n3ccnc3C)cc(C(F)(F)F)c2)cc1C#Cc1cnc2cccnn12`: 18.5%.

Take `O=C(c1ccc(O)cc1)C1[C@H](c2ccc(Cl)cc2)[C@@H](c2ccccc2)NC12C(=O)Nc1ccccc12` (stereo partly drawn): the growth was 12.5%. Consider `COc1ccc(-c2nc3ccc(-c4nnc(SCC(=O)Nc5ccc(/C(C)=N\O)cc5)o4)cc3[nH]2)cc1`, for which the growth is 55.4%. Regarding `C[C@H]1[C@@H](CC(=O)N[C@@H](Cc2coc3ccccc23)B(O)O)O[C@@H]2OC3(C)CC[C@H]4[C@H](C)CC[C@@H]1[C@@]24O3`, the growth is 47.1%. The same measure, in the same setting: the same measure for `Cc1cc(C(NC(=O)C2CC3(CC(Nc4cccc5c4C(=O)N(C4CCC(=O)NC4=O)C5=O)C3)C2)c2ccc3c(c2)OC(F)(F)O3)c(O)c2ncccc12` (stereo not drawn): 4.53% (active); for `NC(=O)c1ccc(-c2ccc3ncnc(N4CCc5cc(F)c(Cl)cc54)c3c2)cn1`: 71.1%.

For `CCN1C(=O)N(CC)C2NNC(Sc3c(C(=O)O)c4ccccc4n(CCC(C)C)c3=O)=NC21` (stereo not drawn), the growth is 5.92% (active). Same read-out and setting: the same measure for `COc1ccc2[nH]c(O)c(N=Nc3nc(-c4ccc(Cl)cc4)cs3)c2c1`: -64.4% (active); for `CC[C@]12C=CCN3CC[C@@]4(c5ccc(OC)cc5N(C)[C@H]4[C@@](O)(C(=O)OC)[C@@H]1OC(=O)CCCC[P+](c1ccc(F)cc1)(c1ccc(F)cc1)c1ccc(F)cc1)[C@@H]32`: 20%. Same read-out and setting: the same measure for `COc1cccc(/C=C/c2nc3ccccc3c(=O)n2CC(=O)Nc2ccccc2)c1`: 21.9%.

In the case of `O=C(c1ccc(Cl)cc1)C1[C@H](c2ccccc2Cl)[C@@H](c2ccccc2)NC12C(=O)Nc1ccc(Br)cc12` (stereo partly drawn), the growth is -76.9% (active). `O=C(CSc1nnc(-c2ccc(-c3nc4ccc(Cl)cc4[nH]3)cc2)o1)Nc1ccc(Cl)cc1`: the growth was -31.3% (active). Regarding `N#Cc1c(NC(=O)N2CCOCC2)n(-c2ccc(OC(F)(F)F)cc2)c2cc(F)ccc12`, the growth is 99.1%. Same read-out and setting: the same measure for `O=C(N/N=C/c1ccc(Cl)o1)c1[nH]c2ccc(Br)cc2c1-c1ccccc1`: -56.7% (active). Still for that read-out and setting: the same measure for `CC1=C(C(=O)OCc2ccccc2)C(c2cccc3ccccc23)n2c(nc3ccccc32)N1` (stereo not drawn): 31.2%; for `CC1=NN(C2=NC(=O)C(CC(=O)Nc3ccccc3C(F)(F)F)S2)C(c2ccc(N(C)C)cc2)C1` (stereo not drawn): 52.6%.

For `CN1C(=O)C2(C(C#N)=C(c3ccc(Cl)cc3)Nc3c2c(-c2ccccc2)nn3-c2ccccc2)c2ccccc21` (stereo not drawn), the growth was 98.5%. Still for that read-out and setting: the same measure for `O=[N+]([O-])c1cccc(-c2nnc3c(/C=C/c4ccc(F)cc4)nc4ccccc4n23)c1`: 85.2%. Same read-out and setting: the same measure for `COC(=O)c1cc(C(C)=O)n2c3ccccc3c3ccccc3c12`: 50.5%. On the same count and under the same terms, for `CCCCCCCOc1ccc(S(=O)(=O)Nc2ccc(C)c(F)c2C(=O)O)cc1` the value was 97.1%; for `COc1ccc2[nH]cc(-c3cc4nc(-c5cn(C)c6ncc(Br)cc56)cc(N)n4n3)c2c1`, -55.2% (active). For the compound `COc1ccc2c(c1)N=c1c-2cc2c(O)[nH]c(=S)n2c1=O`, the growth was 53.2%. Same read-out and setting: for `CC(C)C[C@H](NC(=O)[C@@H]1CCCCCCCCCCC(=O)N[C@@H](CC(=O)N2CCC[C@@H]2C2CCCC2)C(=O)N1)B(O)O` the value was -17.4% (active). With `O=C1NC(=S)/C(=C/c2cn(-c3ccccc3)nc2-c2ccccc2)S1`, the growth is 31.7%. As to `CN(C)C(=O)c1cc(-c2ccc3ncnc(N4CCc5cc(F)c(Cl)cc54)c3c2)cnc1N`, the growth is -8.58% (active). For `N#C/C(=C/c1ccc(Cl)cc1)c1nnc(NC(=O)c2ccc(-n3c(=O)[nH]c4ccccc4c3=O)cc2)s1`, the growth is 46%. The same measure, in the same setting: for `COc1c(B(O)O)cc(F)cc1-c1nc2c(F)cc3[nH]ncc3c2c2c1CCCC2` the value was 10.2%.
